From PubChem BioAssay (Tox21)
Results filed as inconclusive are left out. The source made the active and inactive calls. Unless noted, the call rests on the fitted dose curve.

Experiments:
[1] = Nuclear factor erythroid 2-related factor 2/antioxidant responsive element (Nrf2/ARE) small molecule agonists: qHTS cell viability counter screen in human keratinocytes (AID 1919968; active means well fitted curve in the direction sought with a large enough effect in the repeat runs; an effect the other way counts as inactive or inconclusive; further: nearly all actives have a fitted effect of over 55% in size)
Procedure, shortened: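 Fluorescence read-out from CellTiter-Fluor after 1 h at 37 C. Wells held HaCaT-derived ARE-luciferase reporter cells (1,500/well) treated 23 h with DMSO-dissolved compounds. Run in the same wells as the luciferase agonist read.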

[2] = Nuclear factor erythroid 2-related factor 2/antioxidant responsive element (Nrf2/ARE) small molecule agonists: luciferase reporter gene qHTS assay in human keratinocytes (AID 1919969); further: nearly all actives have a fitted effect of over 35% in size
[3] = biological target: Gonadotropin-releasing hormone receptor (Homo sapiens) (UniProt P30968); assay: Human gonadotropin-releasing hormone receptor (GnRHR) small molecule agonists, calcium flux assay in GnRHR-HEK293 cells (AID 1920063); further: nearly all actives have a fitted effect of over 35% in size
Chain of Gonadotropin-releasing hormone receptor (Homo sapiens) (P30968 whole entry, looked up): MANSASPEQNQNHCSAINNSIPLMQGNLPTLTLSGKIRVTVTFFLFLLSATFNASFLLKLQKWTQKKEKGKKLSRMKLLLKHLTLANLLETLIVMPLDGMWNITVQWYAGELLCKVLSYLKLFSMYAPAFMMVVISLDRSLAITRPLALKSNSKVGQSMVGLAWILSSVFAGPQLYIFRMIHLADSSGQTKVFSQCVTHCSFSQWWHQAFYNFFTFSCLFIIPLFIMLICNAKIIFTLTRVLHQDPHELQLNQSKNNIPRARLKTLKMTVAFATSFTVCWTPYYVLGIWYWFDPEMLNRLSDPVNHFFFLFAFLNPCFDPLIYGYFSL
Procedure, shortened: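 Calcium-dye fluorescence, Ex/Em=480/540, recorded every 1 sec over 3 min after compound addition to GnRHR-HEK293 cells. Cells had been seeded 18 hours earlier and dye-loaded for 1 hour at 37 C. Fifteen concentrations, triplicates.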

[4] = biological target: KiSS-1 receptor (Homo sapiens) (UniProt Q969F8); assay: Human kisspeptin (KISS1R) small molecule agonists, calcium flux assay in KISS1R-HEK293 cells (AID 1920064; active means well fitted curve in the direction sought with a large enough effect in the repeat runs; an effect the other way counts as inactive or inconclusive)
Chain of KiSS-1 receptor (Homo sapiens) (Q969F8 whole entry, looked up): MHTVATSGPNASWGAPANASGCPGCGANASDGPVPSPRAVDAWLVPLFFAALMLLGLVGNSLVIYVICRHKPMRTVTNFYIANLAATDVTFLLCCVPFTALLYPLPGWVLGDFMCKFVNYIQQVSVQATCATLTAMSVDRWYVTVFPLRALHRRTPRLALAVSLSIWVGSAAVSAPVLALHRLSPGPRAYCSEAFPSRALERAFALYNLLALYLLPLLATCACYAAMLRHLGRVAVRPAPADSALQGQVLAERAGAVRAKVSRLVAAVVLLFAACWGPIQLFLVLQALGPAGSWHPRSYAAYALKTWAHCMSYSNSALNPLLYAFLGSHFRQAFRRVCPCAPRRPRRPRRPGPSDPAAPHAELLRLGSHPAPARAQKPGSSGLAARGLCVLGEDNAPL
Procedure, shortened: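 Calcium flux read-out: kinetic fluorescence at Ex/Em=480/540, 1 s intervals over 3 min, after pin-tool compound addition to dye-loaded KISS1R-HEK293 cells. Fifteen concentrations, triplicates.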

[5] = G protein-coupled receptor (GPCR) small molecule agonists, calcium flux assay: HEK293 wild type cell line counter screen (AID 1920065)
Procedure, shortened: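 Agonist mode; 18 h seeding at 37 C, 1 h dye load at 37 C; compounds pinned from DMSO, ATP as positive control; kinetic fluorescence 480/540 nm, 3 min, 1 s reads; 15 concentrations, triplicate.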

[6] = p53 small molecule agonists, cell-based qHTS assay with human liver microsomes (AID 1963577);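 further: p53 response element beta-lactamase reporter cells with liver microsomes plus NADPH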
Procedure, shortened: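 HLM-supplemented p53RE-bla reporter assay: 16 h compound exposure at 37 C, microsomes and NADPH each 0.5 mg/mL final, read by fluorescence intensity.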

[7] = p53 small molecule agonists, cell-based qHTS assay with rat liver microsomes (AID 1963578)
Procedure, shortened: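 Quantitative HTS of the Tox21 10K library: p53RE-bla cells, rat liver microsomes plus NADPH at 0.5 mg/mL final each, 16 h at 37 C, beta-lactamase fluorescence detection.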

[8] = p53 small molecule agonists, cell-based qHTS assay with rat liver microsomes: qHTS cell viability counter screen (AID 1963580); further: nearly all actives have a fitted effect of over 45% in size
Procedure, shortened: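 Cytotoxicity counter screen: intracellular ATP measured by CellTiter-Glo luminescence in the same wells as the beta-lactamase reporter read, on HCT-116 p53RE-bla cells exposed 16 h at 37 C to compounds with rat liver microsomes and NADPH, each 0.5 mg/mL final.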

[9] = p53 small molecule agonists, cell-based qHTS assay: qHTS cell viability counter screen (AID 1963581); further: nearly all actives have a fitted effect of over 45% in size
Procedure, shortened: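 Cytotoxicity read-out: ATP-based luminescence (CellTiter-Glo, 30 min RT) measured in the same wells as the p53 reporter assay, HCT-116 p53RE-bla cells, 16 h compound exposure at 37 C.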

[10] = p53 small molecule agonists, cell-based qHTS assay (AID 1963582; active means well fitted activation curve with a large enough effect in the signal ratio in the repeat runs, not every such curve was filed as active; the % refers to the signal ratio)
Procedure, shortened: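 Fluorescence intensity read-out of a beta-lactamase reporter under a p53 response element. Cells were exposed to DMSO-dissolved compounds for 16 h at 37 C, then developed with FRET substrate for 2 h at RT.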

[11] = biological target: 5-hydroxytryptamine receptor 2A (Homo sapiens) (UniProt P28223); assay: 5-hydroxytryptamine receptor 2A (HTR2A) small molecule agonists, cell-based qHTS assay (AID 1963587); further: nearly all actives have a fitted effect of over 30% in size
Chain of 5-hydroxytryptamine receptor 2A (Homo sapiens) (P28223 whole entry, looked up): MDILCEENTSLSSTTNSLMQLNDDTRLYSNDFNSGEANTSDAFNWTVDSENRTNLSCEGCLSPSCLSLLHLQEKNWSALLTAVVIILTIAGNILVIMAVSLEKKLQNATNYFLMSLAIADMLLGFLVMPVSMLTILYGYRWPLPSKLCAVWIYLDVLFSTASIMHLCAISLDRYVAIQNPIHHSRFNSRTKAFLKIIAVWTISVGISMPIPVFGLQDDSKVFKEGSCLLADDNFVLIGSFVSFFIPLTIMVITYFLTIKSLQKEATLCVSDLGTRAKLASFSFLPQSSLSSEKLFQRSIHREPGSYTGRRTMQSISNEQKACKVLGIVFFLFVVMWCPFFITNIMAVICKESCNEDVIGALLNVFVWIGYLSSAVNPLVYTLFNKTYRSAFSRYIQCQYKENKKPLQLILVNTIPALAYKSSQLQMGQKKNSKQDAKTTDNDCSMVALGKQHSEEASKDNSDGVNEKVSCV
Procedure, shortened: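 CHO cells stably expressing human HTR2A, plated 18 h, loaded with calcium dye 1 h at 37 C. Agonist mode: compounds added and intracellular calcium fluorescence recorded kinetically for 2 min at 1 sec intervals.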

[12] = biological target: Muscarinic acetylcholine receptor M1 (Homo sapiens) (UniProt P11229); assay: Cholinergic receptor muscarinic 1 (CHRM1) small molecule antagonists, cell-based qHTS assay (AID 1963588); further: nearly all actives have a fitted effect of over 40% in size
Chain of Muscarinic acetylcholine receptor M1 (Homo sapiens) (P11229 whole entry, looked up): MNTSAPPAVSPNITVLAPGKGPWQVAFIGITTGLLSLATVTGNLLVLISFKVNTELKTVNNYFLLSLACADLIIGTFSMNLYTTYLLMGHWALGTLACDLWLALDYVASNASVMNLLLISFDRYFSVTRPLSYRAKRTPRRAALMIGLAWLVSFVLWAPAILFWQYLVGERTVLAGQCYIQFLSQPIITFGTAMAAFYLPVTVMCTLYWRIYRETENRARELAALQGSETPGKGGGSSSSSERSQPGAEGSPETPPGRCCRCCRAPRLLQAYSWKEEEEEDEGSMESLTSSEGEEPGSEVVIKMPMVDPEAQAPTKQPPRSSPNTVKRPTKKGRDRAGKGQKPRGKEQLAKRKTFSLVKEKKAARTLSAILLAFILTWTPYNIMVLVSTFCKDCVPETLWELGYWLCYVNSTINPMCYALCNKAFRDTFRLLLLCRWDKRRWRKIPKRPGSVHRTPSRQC
Procedure, shortened: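 Compounds were tested at 15 concentrations in three independent runs. Dye-loaded CHRM1-CHO cells were exposed 5 min at room temperature before stimulation by acetylcholine added at 50nM. Intracellular calcium was read kinetically on FDSS for 3 min.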

[13] = biological target: Muscarinic acetylcholine receptor M1 (Homo sapiens) (UniProt P11229); assay: Cholinergic receptor muscarinic 1 (CHRM1) small molecule agonists, cell-based qHTS assay (AID 1963589); further: nearly all actives have a fitted effect of over 35% in size
Procedure, shortened: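 Calcium flux read-out: kinetic fluorescence at 1 sec intervals after pin-tool compound addition to dye-loaded CHRM1-CHO cells (human M1). Agonist mode; 15 concentrations tested in triplicate independent runs.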

[14] = cAMP Responsive Elements (CRE) small molecule agonists, cell-based qHTS assay (AID 1963590)
Procedure, shortened: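 Beta-lactamase reporter readout: LiveBLAzer B/G FRET substrate, 2 h at room temperature, added after 3 h compound treatment of CRE-bla HEK 293T cells at 37 C/5% CO2.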

[15] = cAMP Responsive Elements (CRE) small molecule antagonists, cell-based qHTS assay (AID 1963591; active means well fitted inhibition curve with a large enough effect in the signal ratio in the repeat runs, not every such curve was filed as active; the % refers to the signal ratio)
Procedure, shortened: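 HEK293T CRE-bla; 18 h preincubation; compound pin-transfer; NKH477 0.25 uM final, 3 h, 37 C; LiveBLAzer FRET substrate 2 h RT.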

[16] = biological target: Beta-2 adrenergic receptor (Homo sapiens) (UniProt P07550); assay: Adrenergic beta2 receptor (ADRB2) small molecule antagonists, cell-based qHTS assay (AID 1963592); further: nearly all actives have a fitted effect of over 50% in size; further: potency means the concentration at half of the fitted maximal effect; on activity change, negative = inhibition: series mostly up to about 92 µM
Chain of Beta-2 adrenergic receptor (Homo sapiens) (P07550 whole entry, looked up): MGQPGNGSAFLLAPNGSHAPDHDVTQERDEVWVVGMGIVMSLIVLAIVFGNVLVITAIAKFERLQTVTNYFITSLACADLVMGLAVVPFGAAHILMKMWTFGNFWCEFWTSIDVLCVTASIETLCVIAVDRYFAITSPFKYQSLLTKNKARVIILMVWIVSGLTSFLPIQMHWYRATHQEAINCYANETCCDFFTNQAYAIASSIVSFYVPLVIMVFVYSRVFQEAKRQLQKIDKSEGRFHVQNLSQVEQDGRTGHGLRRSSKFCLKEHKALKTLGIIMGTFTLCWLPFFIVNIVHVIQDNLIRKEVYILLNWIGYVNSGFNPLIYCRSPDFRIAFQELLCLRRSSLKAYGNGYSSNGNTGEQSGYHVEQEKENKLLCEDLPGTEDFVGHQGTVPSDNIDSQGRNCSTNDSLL
Procedure, shortened: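 Assay format: CHO-ADRB2 cells, 18-20hr seeding at 37C/5% CO2, then compound plus 1nM isoproterenol agonist mix for 0.5hr RT. Homogeneous time-resolved fluorescence cAMP detection after 1hr, expressed as 665/615 nm ratio.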

[17] = biological target: D(2) dopamine receptor (Homo sapiens) (UniProt P14416); assay: Dopamine D2 receptor (DRD2) small molecule antagonists, cell-based qHTS assay (AID 1963595; active means well fitted inhibition curve with a large enough effect in the signal ratio in the repeat runs, with a control signal flat; the % refers to the signal ratio)
Chain of D(2) dopamine receptor (Homo sapiens) (P14416 whole entry, looked up): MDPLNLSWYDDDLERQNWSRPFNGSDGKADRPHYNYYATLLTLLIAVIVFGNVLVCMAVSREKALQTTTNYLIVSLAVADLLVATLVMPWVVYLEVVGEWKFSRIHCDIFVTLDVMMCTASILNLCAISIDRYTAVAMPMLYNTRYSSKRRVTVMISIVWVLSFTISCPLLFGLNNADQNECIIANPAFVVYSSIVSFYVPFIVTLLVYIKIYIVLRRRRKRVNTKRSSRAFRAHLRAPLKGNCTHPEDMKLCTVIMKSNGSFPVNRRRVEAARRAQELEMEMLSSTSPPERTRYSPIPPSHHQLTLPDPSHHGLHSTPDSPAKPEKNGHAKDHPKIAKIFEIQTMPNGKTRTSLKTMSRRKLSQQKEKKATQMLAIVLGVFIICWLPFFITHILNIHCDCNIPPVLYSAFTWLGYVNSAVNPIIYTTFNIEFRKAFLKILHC
Procedure, shortened: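 HTRF cAMP read-out at 665 and 620 nm emission (340 nm excitation). Antagonist mode: compounds were tested against 12 nM quinpirole in DRD2-HEK293 cells, with 200 nM NKH477 raising cAMP and 0.1 mM Ro20-1724 blocking its breakdown.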

[18] = biological target: 5-hydroxytryptamine receptor 2A (Homo sapiens) (UniProt P28223); assay: 5-hydroxytryptamine receptor 2A (HTR2A) small molecule antagonists, cell-based qHTS assay (AID 1963586); further: nearly all actives have a fitted effect of over 45% in size
Procedure, shortened: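 CHO cells stably expressing human HTR2A were plated for 18 h at 37 C, then loaded with calcium dye for 1 h. Compounds were preincubated 5 min at room temperature before DOI (4 nM solution) was added. Kinetic fluorescence was read for 3 min.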

[19] = biological target: D(2) dopamine receptor (Homo sapiens) (UniProt P14416); assay: Dopamine D2 receptor (DRD2) small molecule agonists, cell-based qHTS assay (AID 1963594); further: nearly all actives have a fitted effect of over 35% in size
Procedure, shortened: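 HEK293 cells stably expressing human DRD2, pre-treated with PDE inhibitor Ro20-1724 (0.1 mM final) and compound 10 min at room temperature, then stimulated with NKH477 (200nM […]) for 30 min. cAMP read by HTRF (665/620 nm).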

[20] = biological target: Beta-2 adrenergic receptor (Homo sapiens) (UniProt P07550); assay: Adrenergic beta2 receptor (ADRB2) small molecule agonists, cell-based qHTS assay (AID 1963593);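 further: CHO cells stably overexpressing human ADRB2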
Procedure, shortened: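 CHO cells stably over-expressing ADRB2 were plated overnight at 37C, then dosed with compounds plus a stimulation mix containing 100uM IBMX and 25uM Ro-20-1724 for 0.5hr at room temperature. cAMP was measured by HTRF competition, 1hr.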
On the % scale 0 is the no-effect control and ±100 the full control effect.

Cc1cccc(C)c1NC(=O)CN1CCCC1
inactive: Potency [1] | Potency [2] | Potency [3] | outcome [4] | outcome [5] | Potency [6] | Potency [7] | Potency [8] | Potency [9] | Potency [10] | Potency [11] | Potency [12] | Potency [13] | Potency [14] | Potency [15] | Potency [16] | Potency [17]

CC1(C)OC(=O)Nc2ccc(Br)cc21
inactive: Potency [1] | Potency [2] | Potency [3] | outcome [4] | outcome [5] | Potency [6] | Potency [7] | Potency [8] | Potency [9] | Potency [10] | Potency [18] | Potency [11] | Potency [12] | Potency [14] | Potency [16] | Potency [19] | Potency [17]

CC(C)C[C@@H](N)C(=O)O
inactive: activity change, negative = cytotoxicity [1] 2.62% [at 19 µM] | activity, positive = activation [2] -3.08% [at 19 µM] | activity change [3] 0.203% [at 11.8 µM, stronger effect = higher value] | activation [4] -0.242% [at 15.8 µM] | activation [5] -0.27% [at 11.8 µM] | activation [6] -1.67% [at 13.5 µM] | activation [7] -1.65% [at 13.6 µM] | activity change, negative = cytotoxicity [8] -0.234% [at 13.5 µM] | activity change, negative = cytotoxicity [9] -2.8% [at 13.5 µM] | activation [10] -0.189% [at 13.5 µM] | activation [11] 2.38% [at 15.9 µM] | activity, negative = inhibition [12] 0.917% [at 12.6 µM] | activation [13] 10.1% [at 15.8 µM] | activity change, negative = inhibition [15] -5.02% [at 18.9 µM] | activity change, negative = inhibition [16] 9.37% [at 19 µM] | Potency [20] | activation [19] 5.36% [at 19 µM]

C[C@@H]1C[C@H]2[C@@H]3CCC4=CC(=O)C=C[C@]4(C)[C@@]3(F)[C@@H](O)C[C@]2(C)[C@@]1(O)C(=O)COP(=O)(O)O
inactive: Potency [1] | Potency [2] | Potency [3] | outcome [4] | outcome [5] | Potency [6] | Potency [7] | Potency [8] | Potency [9] | Potency [10] | Potency [14] | Potency [15] | Potency [16] | Potency [20] | Potency [19] | Potency [17]

CCCCCCCCCC[N+](C)(C)[O-]
inactive: Potency [1] | Potency [2] | Potency [3] | outcome [4] | outcome [5] | Potency [6] | Potency [7] | Potency [8] | Potency [9] | Potency [10] | Potency [18] | Potency [12] | Potency [13] | Potency [14] | Potency [15] | Potency [16] | Potency [19] | Potency [17]

CC(C)CCCCCCOC(=O)CCCCC(=O)OCCCCCCC(C)C
inactive: Potency [1] | Potency [2] | Potency [3] | outcome [4] | outcome [5] | Potency [6] | Potency [7] | Potency [8] | Potency [9] | Potency [10] | Potency [11] | Potency [12] | Potency [13] | Potency [14] | Potency [15] | Potency [16] | Potency [20] | Potency [17]

COC(=O)CCc1ccc(OCC(O)CNC(C)C)cc1 (stereo unspecified)
inactive: Potency [1] | Potency [2] | Potency [3] | outcome [4] | outcome [5] | Potency [6] | Potency [7] | Potency [8] | Potency [9] | Potency [10] | Potency [14] | Potency [15] | Potency [17]
active: Potency [16] 9.44 µM

CCn1cc(C(=O)O)c(=O)c2cc(F)c(N3CCNCC3)nc21
inactive: Potency [1] | Potency [2] | Potency [3] | outcome [4] | outcome [5] | Potency [6] | Potency [7] | Potency [8] | Potency [9] | Potency [10] | Potency [14] | Potency [15] | Potency [19] | Potency [17]
